According to PubChem BioAssay AID504652 (National Center for Advancing Translational Sciences (NCATS), 2011):
Where “and” joins values, the source holds several entries; their conditions need not be identical. Equal entries are not always repeated. Hit rate of the full screen: of about 360,000 compounds, about 11,000 (3.1%) were called active. This is one part of a sample in which actives are shown more often than they occur. Rule as the data show it: active = activity change below about -30%; inactive = the rest.

target: D(1A) dopamine receptor (Homo sapiens) (UniProt P21728); assay: Antagonist of Human D 1 Dopamine Receptor: qHTS; details: HEK293 TREx D1 cells, calcium flux, dopamine EC80; at 10 µM; stronger effect = lower value
Sequence (P21728 whole entry, looked up): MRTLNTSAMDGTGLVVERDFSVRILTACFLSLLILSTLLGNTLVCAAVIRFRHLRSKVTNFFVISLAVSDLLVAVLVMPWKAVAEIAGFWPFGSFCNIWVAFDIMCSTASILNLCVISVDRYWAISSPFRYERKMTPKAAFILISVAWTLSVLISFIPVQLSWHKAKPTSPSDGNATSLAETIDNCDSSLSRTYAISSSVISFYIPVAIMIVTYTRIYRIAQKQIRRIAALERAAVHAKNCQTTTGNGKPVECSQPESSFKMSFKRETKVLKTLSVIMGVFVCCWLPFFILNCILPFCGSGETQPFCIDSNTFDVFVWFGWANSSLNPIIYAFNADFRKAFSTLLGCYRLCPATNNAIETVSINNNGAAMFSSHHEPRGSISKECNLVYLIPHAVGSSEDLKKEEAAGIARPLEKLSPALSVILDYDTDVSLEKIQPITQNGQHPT
Procedure, shortened: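 Calcium flux readout: force-coupled, inducible Hek293 Trex D1 line, cells induced overnight at 30 C with tetracycline, dye-loaded 30–90 min at RT. Antagonism scored against EC80 dopamine challenge given 180 s after compound.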
% is scaled to controls: 0 for no effect and ±100 for the full control effect.

SMILES	activity change, negative = inhibition
Cc1ccc(S(=O)(=O)NC(N)=NCCC[C@@H](NC(=O)CNC(=O)c2ccccc2)C(=O)Nc2cc(C(F)(F)F)ccc2Cl)cc1	4.94% (inactive)
O=c1cc2nc(-c3ccccc3)nc(SCCOc3ccc(Cl)cc3)n2[nH]1	-2.6% (inactive)
CCOC(=O)c1cccc(NS(=O)(=O)c2c(C(=O)N3CCCCCC3)c(C)n(C)c2C)c1	14.9% (inactive)
COc1ccc(C)cc1NC(=O)C(=O)NCCc1sc(-c2cccc(C)c2)nc1C	-28.6% (inactive)
O=C(NC1CCN(Cc2ccccc2)CC1)c1ccc(Cn2c(=O)c3ccccc3n(Cc3cccc(F)c3)c2=O)cc1	2.59% (inactive)
CCCCN(C)c1nnc(NC(=O)Nc2ccc(Br)c(C)c2)s1	13.7% (inactive)
Cc1ccc(C)c(Cn2c(=O)n(CCC(=O)NCc3ccc4c(c3)OCO4)c(=O)c3sccc32)c1	-5.56% (inactive)
Cc1ccc(C2CC(c3cccc(C)c3)n3nc(N)nc3N2)cc1 (stereo unspecified)	9.87% (inactive)
CCOc1ccc(-c2nonc2NC(=O)c2oc3ccc(CC)cc3c2C)cc1	-6.14% (inactive)
O=C(CSc1cn(CC(=O)N2CCOCC2)c2ccccc12)Nc1ccccc1	11.6% (inactive)
CCOc1ccccc1C1CC(c2ccc(Cl)cc2)Nc2nc(N)nn21 (stereo unspecified)	13.6% (inactive)
CN(c1ccc(C(=O)N2CCc3ccccc3C2)cc1)S(C)(=O)=O	1.19% (inactive)
CC(C)(C)N1C(=O)[C@H]2[C@@H](c3ccc(Br)cc3)N3C(=O)N(c4cccc(Cl)c4)C(=O)[C@@]3(C)[C@H]2C1=O	-17.7% (inactive)
O=C(CSc1ccc([N+](=O)[O-])cn1)Nc1ccc(N2CCOCC2)c(Cl)c1	-35.4% (active)
Cc1cc(C(=O)NC2CCN(Cc3ccccc3)CC2)n[nH]1	-5.73% (inactive)
Cc1cc(Cl)c(S(=O)(=O)NCC2CCCO2)cc1OCC(N)=O (stereo unspecified)	-3.64% (inactive)
COc1ccccc1OCCNCC(O)COc1cccc2[nH]c3ccccc3c12 (stereo unspecified)	-58.7% (active) and -69% (active)
CCc1ccc(C(CNc2nc(C(F)(F)F)nc3ccccc23)N(C)C)cc1 (stereo unspecified)	26.8% (inactive)
CN(Cc1ccccc1)C(=O)c1cccc(C(=O)N(C)Cc2ccccc2)c1	-2.18% (inactive)
COc1cccc(C2/C(=C(/O)c3ccc(F)cc3)C(=O)C(=O)N2CCN(C)C)c1 (stereo unspecified)	-3.01% (inactive)
CC(C)CC(NS(=O)(=O)c1ccc2c(c1)oc(=O)n2C)C(=O)NCc1ccccc1Cl (stereo unspecified)	14.8% (inactive)
COCCNS(=O)(=O)c1cc(-c2nn3c(C)nnc3c3ccccc23)ccc1C	-4.16% (inactive)
CC(C)C(NC(=O)c1cccc(S(=O)(=O)N2CCOCC2)c1)C(=O)NCCc1ccccn1 (stereo unspecified)	10.6% (inactive)

SMILES	activity change, negative = inhibition
COc1ccc(S(=O)(=O)N2CCOCC2)c(C)c1C	-50.9% (active)
CCOc1ccc(C2CC(=O)c3c([nH]c(C(=O)OCc4ccccc4)c3C)C2)cc1 (stereo unspecified)	-22.3% (inactive)
O=C(c1cc(COc2ccc(F)c(F)c2)on1)N1CCOCC1	-16.4% (inactive)
O=S(=O)(c1cccc(Cn2nnc(-c3ccc(F)cc3)n2)c1)N1CCOCC1	-46.2% (active)
C=CCN1C(=NC(=O)COc2ccccc2)SC2CS(=O)(=O)CC21 (stereo unspecified)	5.52% (inactive)
CCc1ccc(Nc2nn3c(=O)c4cc5c(cc4nc3s2)OCO5)cc1	7.15% (inactive)
CCN1CCCC1CNC(=O)Cn1cnc2ccc(S(=O)(=O)N3CCC(C)CC3)cc2c1=O (stereo unspecified)	-45% (active)
COc1ccc(NC(=O)c2cc3cc(C)ccc3n2C)cc1	7.2% (inactive)
CC(=O)c1ccc(NC(=O)C2CC(=O)Nc3nc4ccccc4n32)cc1 (stereo unspecified)	-16% (inactive)
CCc1ccc(Oc2coc3cc(O)ccc3c2=O)cc1	-2.88% (inactive)
Cc1ccc(C)c(Cn2c(CCCNC(=O)C3CCCCC3)nc3ccccc32)c1	-4.99% (inactive)
CCOC(=O)C1=C(CSc2nccn2C)NC(=O)NC1c1ccc(OC)cc1 (stereo unspecified)	-35% (active)
O=C(CCc1ccccc1)Nc1ncc([N+](=O)[O-])s1	-30% (active)
O=C(CSc1nccn1C1CCCC1)Nc1cc(C(F)(F)F)ccc1Cl	-16% (inactive)
CN1CCOc2cc(S(=O)(=O)N3CCN(S(=O)(=O)c4c(F)cccc4F)CC3)cnc21	1.83% (inactive)
Cc1cc2c(cc1S(=O)(=O)CCC(=O)Nc1ccc(OC(F)(F)F)cc1)OCC(=O)N2	-0.986% (inactive)
NS(=O)(=O)c1ccc(CNC(=O)c2cccc(S(=O)(=O)N3CCc4ccccc43)c2)cc1	-4.68% (inactive)
CCc1ccc(-n2nc(C)c3c(C)cc(=O)n(CC(=O)Nc4ccc(F)cc4C)c32)cc1	-6.21% (inactive)
COc1cccc(N2CCN(C(=O)CCCCCn3c(=O)[nH]c4ccccc4c3=O)CC2)c1	-11.8% (inactive)
COc1cc2ccccc2cc1C(=O)Nc1ccc(S(=O)(=O)Nc2cc(C)on2)cc1	7.39% (inactive)
CC(C)c1ccc(Cn2c(COc3ccccc3)nc3ccccc32)cc1	0.116% (inactive)
COc1ccc(-c2cc(-c3ccc(F)cc3)nc3c2COc2ccccc2-3)cc1	10.1% (inactive)
Cc1ccccc1Nc1nn2c(=O)c3ccc(C(=O)NCCc4ccc(Cl)cc4)cc3nc2s1	-2.1% (inactive)

SMILES	activity change, negative = inhibition
CCc1nn(CC(=O)Nc2cc(C)cc(C)c2)c(=O)c2cc3sccc3n12	3.41% (inactive)
Cc1c(C(=O)N2CC(C)OC(C)C2)sc2nc(-c3ccccc3)cn12 (stereo unspecified)	-32.4% (active)
CCOC(=O)c1ccc(NC(=O)Cn2c(=O)cc(C)c3c(C)nn(-c4cccc(F)c4)c32)cc1	-13.3% (inactive)
O=C(CSc1ncc(CO)n1Cc1ccc(Cl)cc1)NCc1ccc(F)cc1	-8.7% (inactive)
C#CCOCCOCCOCCNc1nc(N2CCN(C(=O)[C@H](Cc3ccc(O)cc3)n3cc(C(N)CC(C)C)nn3)CC2)nc(N2CCN(C(=O)[C@H](CCC(=O)O)n3cc(C(N)[C@H](C)CC)nn3)CC2)n1 (stereo partly specified)	-5.53% (inactive)
COc1cccc(C2=CC(=O)C[C@H](c3ccc(OC)c(OC)c3)C2)c1	-42.8% (active)
CC(C)n1ncc2c(C(=O)Nc3ccc(CC#N)cc3)cc(C3CC3)nc21	-2.28% (inactive)
COc1cc(NC(=O)Nc2ccc(C)cc2)cc([N+](=O)[O-])c1	-3.95% (inactive)
CCc1ccccc1NC(=O)CSc1nnc(-c2ccccc2)c(-c2ccccc2)n1	6.16% (inactive)
CCCN(CC1COc2ccccc2O1)C(=S)Nc1ccc(C)cc1 (stereo unspecified)	-12.3% (inactive)
CCn1cc2nc(SCc3ccccc3Cl)n(CCc3ccccc3)c(=O)c2n1	19.6% (inactive)
O=C(CCc1nc(CN2CCN(S(=O)(=O)c3ccc(Cl)cc3)CC2)no1)N1CCCCC1	-4.7% (inactive)
Cc1ccc(NC(=S)NCc2ccccc2Cl)c(C)c1	-39.4% (active)
CCCNC(=O)C1CCC(Cn2c(=O)c3sccc3n(Cc3ccccc3F)c2=O)CC1 (stereo unspecified)	-11.6% (inactive)
Cc1nc(NNC(=O)c2ccccc2)cc(-c2ccccc2)n1	-10.3% (inactive)
C[C@@H](NC(=O)OC(C)(C)C)c1nnc(S(=O)(=O)Cc2ccccc2)o1	-33% (active)
Cn1c(=O)c(C(=O)O)nn(-c2ccccc2)c1=O	-4.78% (inactive)
CCc1ccc(NC(=O)CCS(=O)(=O)c2cc3c(cc2Cl)NC(=O)CO3)cc1	-16.7% (inactive)
O=c1cc(CSc2ncn[nH]2)[nH]c2ccc(F)cc12	10.4% (inactive)
COc1cccc(C(O)Cc2nc3ccccc3n2C)c1OC (stereo unspecified)	5.85% (inactive)
O=C(O)C1CCN(c2ccc([N+](=O)[O-])cc2[N+](=O)[O-])CC1	-34.9% (active)
Cc1c(C(=O)Nc2cccc(-c3nnc4n3CCCCC4)c2)oc2ccccc12	-14.2% (inactive)
COc1ccc(O)c(C(=O)c2cnc3onc(C(C)C)c3c2)c1	-33.3% (active)

SMILES	activity change, negative = inhibition
CC1CCCN(S(=O)(=O)c2ccc3[nH]c(=O)cc(C(=O)NCCc4ccc(Cl)cc4)c3c2)C1 (stereo unspecified)	15.9% (inactive)
CCC(C(=O)OCC(=O)Nc1c(Cl)cc(Cl)cc1Cl)c1ccccc1 (stereo unspecified)	-5.4% (inactive)
CCS(=O)(=O)n1nc(-c2ccc(OC)cc2)nc1SC	-19.3% (inactive)
CCc1ccc(NC(=O)c2sc3nc4c(cc3c2N)CN(CC)CC4)cc1	-15.6% (inactive)
COc1ccc(OCC(=O)OCC(=O)Nc2ccc(S(=O)(=O)N3CCCCC3)cc2)cc1	-15.5% (inactive)
CC1CCN(c2ccc([N+](=O)[O-])c(SCCO)c2)CC1	-30.7% (active)
Cc1ccc(-c2cc(N)n(Cc3cccc(Cl)c3)n2)cc1	-6.88% (inactive)
CN(Cc1ccccc1)C(=O)c1ccc(COc2ccccc2)cc1	-60.8% (active)
CCCC12CN3CC(CCC)(CN(C1)C3c1c[nH]c3ccc(OC)cc13)C2=O (stereo unspecified)	-7% (inactive)
Cc1oc(-c2ccccc2F)nc1CN1CCC(C(=O)NCCc2ccc(Cl)cc2)CC1	-10.2% (inactive)
O=C(Nc1nc2ccc(S(=O)(=O)N3CCCC3)cc2s1)C1CCCO1 (stereo unspecified)	-41.4% (active)
O=C(NCCCN1CCCC1=O)c1ccc(S(=O)(=O)Nc2ccccc2)cc1	4.25% (inactive)
O=C1CSC2(C(=O)N(Cc3ccccc3)c3ccccc32)N1c1cccc(F)c1 (stereo unspecified)	-4.64% (inactive)
CCC(C)Nc1oc(-c2ccc(COc3ccc(Cl)cc3)o2)nc1C#N (stereo unspecified)	-2.28% (inactive)
Cc1ccc2[nH]c(=O)c(CN(CC3COCCO3)C(=O)Nc3ccccc3C)cc2c1 (stereo unspecified)	-8.28% (inactive)
O=C1Nc2cc(Cl)c(Cl)cc2N(O)N1c1cc(Cl)cc(Cl)c1	-76.7% (active)
CCCCOc1ccc(C(=O)Nc2cccc(-c3nc4ccccc4o3)c2C)cc1	-0.438% (inactive)
Nc1nc(NC(=O)/C=C/c2ccccc2)nn1-c1ccccc1	-60.9% (active)
Cc1cccc(N2CCN(c3ccc(C(=O)O)cc3NC(=O)c3ccccc3F)CC2C)c1 (stereo unspecified)	20.1% (inactive)
OCCNCc1cccc(OCc2ccccc2Cl)c1	0.511% (inactive)
CCCCn1c(=N)c(S(=O)(=O)c2ccccc2)cc2c(=O)n3cccc(C)c3nc21	1.3% (inactive)
COc1ccccc1N1CCN(CCCNC(=O)c2cnn(-c3ccccc3Cl)c2C2CCN(C(=O)OC(C)(C)C)CC2)CC1	-8.92% (inactive)
